± gives the standard deviation.
tested on: MILI (PIWIL2) piRISC loaded with piRNA #1 (26 nt); test: pre-steady-state target cleavage rate (min^-1); guide: piRNA #1 5'p-UGAGGUAGUAGGUUGUAUAGUAUCCA; MIWI and MILI are mouse PIWI proteins and EfPiwi is from a freshwater sponge; tags in brackets are library labels; higher = faster piRNA-guided slicing of the target; conditions: auxiliary factor: 500 nM mouse GTSF1
How it was run: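 Sequencing of uncleaved targets, normalised to depth and to weakly complementary targets, was the readout of this Cleave-'n-Seq assay. A transcribed, DNA-blocked target RNA library (0.1 nM) was mixed with 1 nM active affinity-purified piRISC carrying one synthetic guide, with or without 500 nM GTSF1 partner protein, in HEPES–potassium acetate buffer at 33 °C for 0–8 or 0–960 min. Three trials were pooled, k3 was capped at 0.0001 min^-1, and a burst-and-steady-state fit gave the pre-steady-state cleavage rate.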

Sequence | pre-steady-state target cleavage rate
GGAGACCUAUGUAUACUACCUUCUACCUCA | 0.00348 ± 0.0016
GGAGACCUAUUUAUACAACCUACUACCUCA | 0.0657 ± 0.02
GGAGACCUAUGAAUACAUCCUACAACCUCA | 0.0119 ± 0.0025
GGAGACCUAACUAUACAAGCUACUAGCUCA | 0.159 ± 0.042
GGAGACCUAUGUAUACAACCUACUACCAGA | 0.055 ± 0.009
GGAGACCUAUGUAUACAACCAUACUACCUCA | 0.00475 ± 0.0025
GGAGACCUAUGAUUACAACCUACUCCUCA | < 0.0001
GGAGACCUAAGUAUACAUCCUACUACCUCA | 0.0911 ± 0.0089
GGAGACCUAUGAUAACAAGCUACAACCUCA | 0.0095 ± 0.0029
GGAGACCUAUCUAAACAAGCUACUACCUCA | 0.176 ± 0.019
GGAGACCUAUGAUAUGAACCUACUACGUGA | < 0.0001
GGAGACGAUACAAUUCAACCUACUACCUCA | 0.147 ± 0.01
GGAGUGGAUACAAUAGAACCUACUACCUCA | 0.163 ± 0.009
GGAGACCAUACUAUACAUGGUACUACCUCA | 0.00626 ± 0.0026
GGAGACCUAUGUAUACCACCUACUACCUCA | 0.0404 ± 0.0088
GGAGACCUAUCUAUACAACCUACAACCUGA | 0.0151 ± 0.0061
GGAGACCUUACUAUACAACCUACUACGCUCA | 0.256 ± 0.019
GGAGAGGAUACUAAUGAACCUACUACCUCA | 0.0555 ± 0.0058
GGAGACCUAUGUAUAGUACCUACUACCUCA | 0.013 ± 0.0027
GGAGACCUAUCUAUACAACCUACUCCCUCA | 0.0608 ± 0.0097

Sequence | pre-steady-state target cleavage rate
GGAGACCUUACUAUACAACGUACUAGCUCA | 0.0137 ± 0.0043
GGAGUGGAUACUAAAGAACCUACUACCUCA | 0.167 ± 0.011
GGAGACCUAUGAUAACAACCUACAUACCUCA | 0.00403 ± 0.002
GGAGACCUAUGAUAUGUACCUACUACCUGA | < 0.0001
GGAGACCUAUCUAUACUACCUAGUACCUCA | 0.0113 ± 0.0036
GGAGACCUUACAAUACAACCUACUACGUCA | 0.0615 ± 0.009
GGAGUGGAUUCUUUACAACCUACUACCUCA | 0.16 ± 0.0093
GGAGACCUAUCUAUCACAACCUACUACCUCA | 0.0519 ± 0.01
GGAGACCAUACUAUACAACCUACUCCUCA | 0.0178 ± 0.0057
GGAGUGGAAACUAUACAACCUACAACCUCA | 0.0962 ± 0.023
GGAGACCUUACUAUACAACUACUACCUCA | 0.0157 ± 0.0032
GGAGACCUAUGAAUACAACCUACUCCCUCA | 0.00391 ± 0.0022
GGAGACCUUACUAUACAACCUACCACCUCA | 0.118 ± 0.015
GGAGACCUAUGAUAUGUUGCUACUGACCUCA | < 0.0001
GGAGACCUAACUAUACAACCUACAUACCUCA | 0.0941 ± 0.018
GGAGAGGAUACUAUAAACCUACUACCUCA | 0.0203 ± 0.0036
GGAGACCUAUGAUAUGUUCCUAUCUACCUCA | < 0.0001
GGAGACCUAUGAAUACUACCUACUAGCUCA | 0.00378 ± 0.0025
GGAGACCUAACUAUACUACGUACUACCUCA | 0.0154 ± 0.0042
GGAGAGGAUACUAUACAACCUACAUGCUCA | 0.00576 ± 0.003

Reference: the supplement of paper PMC10338343
